Sampled rows, rich in hits. Any-hit rate of the full collection: about 5.8%.
FLuc inh – inhibitors of firefly luciferase. 72,000 compounds, 2.2% hits. P08659. Potency, µM (highest dose often 57.1 µM), for inactives: at the top dose activity change, negative = inhibition, usual class: inhibitors. purified firefly luciferase, luminescence, 8 min; also: % is scaled to controls: 0 for no effect and ±100 for the full control effect; nearly all actives have a fitted effect of over 40% in size
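Here, luciferase activity is measured as luminescence following an 8 min room-temperature reaction at 10 uM ATP, pH 7.2. Every library sample is titrated.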
Bst PK mod – alters activity of Bacillus stearothermophilus pyruvate kinase; purified pyruvate kinase, luminescence ATP production; ribose 5-phosphate activator present at AC10; 51,000 compounds, 1.2% hits; Potency, µM; in the data active = potency below about 11 µM; inconclusive = mostly about 12 µM to 25 µM;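 the screen sought inhibitors and activators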;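 also: scaled between full activation by ribose 5 phosphate and full inhibition by luteolin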
GBA activity – alters purified human glucocerebrosidase activity; 48,000 compounds, 1.1% hits; purified enzyme, resorufin glucoside fluorescence (screen aimed at inhibitors), 20 min; Potency, µM; P04062; in the data active = potency below about 15 µM; inconclusive = mostly about 16 µM to 33 µM;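 also: the screen sought inhibitors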
Target sequence (P04062 whole entry, looked up): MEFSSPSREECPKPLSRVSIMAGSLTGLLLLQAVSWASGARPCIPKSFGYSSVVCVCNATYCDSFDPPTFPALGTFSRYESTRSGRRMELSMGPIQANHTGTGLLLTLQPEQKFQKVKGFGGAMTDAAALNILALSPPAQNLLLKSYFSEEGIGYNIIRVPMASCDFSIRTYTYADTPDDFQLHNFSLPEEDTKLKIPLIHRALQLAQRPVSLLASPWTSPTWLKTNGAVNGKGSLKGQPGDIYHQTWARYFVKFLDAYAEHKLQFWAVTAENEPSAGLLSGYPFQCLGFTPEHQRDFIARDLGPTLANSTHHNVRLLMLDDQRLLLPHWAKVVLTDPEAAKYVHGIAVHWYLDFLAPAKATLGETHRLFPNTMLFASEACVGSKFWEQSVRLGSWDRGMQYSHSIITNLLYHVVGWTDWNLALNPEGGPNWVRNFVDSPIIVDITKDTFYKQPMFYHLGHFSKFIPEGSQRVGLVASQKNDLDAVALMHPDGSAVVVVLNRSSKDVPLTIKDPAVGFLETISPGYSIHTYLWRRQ
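Wild-type enzyme at 0.2 nM final in 50mM citric acid/KH2PO4, 10mM sodium taurocholate, 0.01% tween-20, pH 5.9, with resorufin beta-D-glucopyranoside at 30 uM final. Compounds titrated, 20 min at RT, red fluorescence read; AC50 from titration.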
HEK293 cAMP ctrl – counter-screen for TSHR agonists: cAMP increase in parental HEK293; Potency, µM (doses to about 57.1 µM), without a hit: at the top dose activation, usual class: activators; 73,000 compounds, 2.5% hits; parental HEK293 CNG cAMP sensor, membrane potential fluorescence; AID 938; also: % of control where 0% means no effect; nearly all actives have a fitted effect of over 55% in size
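Counterscreen for endogenous-receptor signalling: CNG-channel HEK 293 cells report cAMP rise by membrane depolarization. After 60 min dye equilibration with 100 uM RO 20-1724, compounds incubated 30 min before bottom-read fluorescence at 590 nm.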
TSHR ag – agonists of human thyroid stimulating hormone receptor. HEK293-CNG-TSHR cells (CNG channel as cAMP sensor), membrane potential dye, cAMP. 73,000 compounds, 0.48% hits. P16473. Potency, µM (top dose mostly 57.1 µM), without a hit: at the top dose activation, most hits filed as activators; active = well fitted activation curve with a large enough effect in the main read-out, with a control signal flat, not every such curve was filed as active; inconclusive = small, poorly fitted or top-dose-only effect, or a change in a side signal; inactive = no such curve, though single readings can be large or run the other way; % of control where 0% means no effect;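 also: the control signal comes from parental cells without the receptor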
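HEK 293 cells stably expressing TSHR and a cAMP-gated CNG channel; parental CNG-only cells as counterscreen. Cells preloaded 60 min with membrane potential dye plus 100 uM RO 20-1724, then compound 30 min; fluorescence read at 590 nm.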
* marks the source's active call; other numbers are inactive results; ? = inconclusive; . = not tested or not shown; [ ] = remark or other dose. Unless noted, calls follow the shape of the dose curve; as a rule, active = well fitted curve in the direction sought with a large enough effect; inconclusive = small, poorly fitted or top-dose-only effect, or another doubt; inactive = no such curve, though single readings can be large; an effect the other way counts as inactive or inconclusive. Potency is read from the fitted curve at half-maximal effect.

SMILES | FLuc inh | Bst PK mod | GBA activity | HEK293 cAMP ctrl | TSHR ag
O=C(O)/C=C\c1ccc[c]([Sb](=[O])([OH])[OH])c1 | 2%[11.4 µM] | . | . | 0%[11.4 µM] | -7%[11.4 µM]
CC(C)(C)n1c(O)c(C=Nc2ccc3c(c2)CCC3)c(=O)[nH]c1=O | 1% | >57 | 11* | 25µM* | ?
CCCC/C(C)=C/[C@@H](NP(=O)(c1ccccc1)c1ccccc1)c1ccccc1 | . | . | . | 16µM* | ?
CN(C)C(=O)Oc1ccc[n+](C)c1 | 0%[25.5 µM] | >26 | . | ? | ?
C[C@@H](Cc1cccc(C(F)(F)F)c1)NCCCc1ccccc1 | 3% | . | . | 40µM* | ?
CCOC(=O)c1c(C)n(Cc2ccco2)c2ccc(OC)cc12 | -2% | . | . | 25µM* | ?
O=P(c1ccccc1)(c1ccccc1)N1CCCCC1 | 2%[25.5 µM] | >26 | . | . | .
COc1ccc2c3c1O[C@@H]1C(=O)CC[C@@]4(O)[C@@H](C2)N(CC2CC2)CC[C@]314 | 1% | . | . | ? | ?
C[C@H]1CC[C@]2(NC1)O[C@@H]1C[C@@H]3[C@@H]4CC=C5C[C@H](O)CC[C@@]5(C)[C@H]4CC[C@@]3(C)[C@H]1[C@@H]2C | 2%[11.4 µM] | . | . | -3% | 2%

Screens (PubChem BioAssay)
